Screens (PubChem)
Sa helicase inh: inhibitors of S. aureus replicative helicase, primary screen, biochemical, fluorescence unwinding readout; 0.05% of 120,000 active; purified S. aureus helicase, fluorescence unwinding assay; replicative DNA helicase (DnaC/DnaB), Staphylococcus aureus; inhibition, % (no concentration beside the values); AID 485395, 2010; in the data active means inhibition above about 25%, passing the limit was not always enough
Sa growth inh: S. aureus growth inhibition at 42 and 30 °C, primary screen, LtaS inhibitor project, RN4220, two temperatures; relative growth, % (concentration not given with the values); 0.53% of 170,000 active; OD600, 20 h, 42 °C; hits give low values;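 active means relative growth at most 50% at the other temperature and 20+ points below 30 °C, or under 10% at both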
A number is an active result; . = inactive; / = no result shown. This excerpt belongs to a sample that is enriched for hits.

SMILES | Sa helicase inh | Sa growth inh
O=C1NC(=O)C(CCc2ccncc2)(Cc2ccc(Br)s2)C(=O)N1 | . | .
CC1=CC(=O)NP(=O)(Oc2ccccc2)N1 (centres undefined) | . | .
CCCC1COC(Cn2cncn2)(c2ccc(Cl)cc2Cl)O1 (centres undefined) | . | 5.4
CCn1nc(-c2cccnc2)nc2c(=O)n(C)c(=O)nc1-2 | . | -0.2
O=C(C1CCCO1)N1CCC2(CC1)OCCO2 (centres undefined) | . | .
O=c1c2ccccc2[se]n1-c1ccccc1 | / | 0.3
Clc1ccc(CSC(Cn2ccnc2)c2ccc(Cl)cc2Cl)cc1 (centres undefined) | / | -0.3
c1ccc(Cn2ccnc2)cc1 | / | .
O=S(=O)(c1ccc(F)cc1)N1CN2CCN(C2)C1 | . | .
N#CC(C#N)=NNc1ccccc1 | . | 0.0
CN(C)C(=O)Oc1cccc2cccnc12 | . | .
Nc1cc(Cl)ccc1Cl | . | .
NC1C[C@H]1c1ccccc1 (some centres undefined) | / | .
Cc1ccc(NC(=O)N(Cc2ccc3c(c2)OCO3)C2CCN(Cc3ccccc3)CC2)cc1C | / | .
O=C(CCc1nc(-c2ccccc2F)no1)N1CCC2(CC1)OCCO2 | . | .
CC(c1ccccc1)n1cncc1C(=O)O (centres undefined) | . | .
CCN(CC)C(=O)c1ccc(NC(=O)Cn2nc(-c3ccccc3)c3ccccc3c2=O)cc1 | . | .
Cc1oc2ccccc2c1-c1ccc2ccccc2n1 | . | 33.6
CC1CCCN(CC(=O)c2ccccc2F)C1 (centres undefined) | . | .
Clc1ccc(CO/N=C(\Cn2ccnc2)c2ccc(Cl)cc2Cl)c(Cl)c1 | / | -0.4
Clc1ccc(COC(Cn2ccnc2)c2ccc(Cl)cc2Cl)cc1 (centres undefined) | / | -0.6
O=c1c2ccccc2nc(-c2ccccc2)n1-c1ccccc1 | . | .
CCn1nc(-c2ccccc2)nc2c(=O)n(C)c(=O)nc1-2 | . | 0.3
C=CCC1(C2CCCC2)C(=O)NC(=O)NC1=O | . | .
Nc1ccc(Cl)c(C(F)(F)F)c1 | . | .
Cc1ccc2c(c1)C(c1ccc(F)cc1)=NCC(=O)N2 | . | /
N#CC(C#N)=C(C#N)c1ccc(Nc2ccccc2)cc1 | . | .
CC1(C)CC(=O)C(C2(O)C(=O)NC(=O)NC2=O)=C(O)C1 | . | .
Oc1cccc2cccnc12 | / | 0.2
CC(C)c1ccc(C=C2C(=O)NC(=O)NC2=O)cc1 | . | .
